Values without a mark were called inactive. For some assays here: Entries with a potency or affinity are not part of this list. Calls of active or inactive are those of the source. Unless noted, how the calls were made is not given here.

Assay [1] can be described thus: antimalarial activity against Dd2 strain (AID 2302;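 active means growth inhibition above 50% at the single 2 µM test dose, taken to imply half-maximal potency below 2 µM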;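 further: 0% = DMSO untreated growth and 100% = chloroquine plus artemisinin killed control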). To be noted: P. falciparum Dd2 in RBCs, LDH growth readout, 72 h; at 2 µM; stronger effect = higher value.
Assay [2] in a line: human hepatoma cell viability loss – ATP luminescence, cytotoxicity control for P. falciparum antimalarial project, primary screen (AID 2303;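 active means inhibition above 50%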;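 further: 0% = DMSO wells and 100% = digitonin-killed cells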). To be noted: HepG2 viability, 24-48 h, at 10 µM, stronger effect = higher value.
Assay [3] deals with L-lactate dehydrogenase (Plasmodium falciparum (isolate CDC / Honduras)) (UniProt Q27743). As to the kind of experiment: PfLDH activity inhibition – cell lysate, 3D7 strain, counter-screen for P. falciparum growth inhibition project (AID 2304).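 Further: 0% = vehicle and 100% = reference inhibitor.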 The note with it: P. falciparum 3D7 crude extract, LDH APAD/NBT absorbance; at 2 µM; stronger effect = higher value. Background: The purpose of a counterscreen is to sort out artefacts and off-target activity.
L-lactate dehydrogenase (Plasmodium falciparum (isolate CDC / Honduras)), sequence (Q27743 whole entry, looked up): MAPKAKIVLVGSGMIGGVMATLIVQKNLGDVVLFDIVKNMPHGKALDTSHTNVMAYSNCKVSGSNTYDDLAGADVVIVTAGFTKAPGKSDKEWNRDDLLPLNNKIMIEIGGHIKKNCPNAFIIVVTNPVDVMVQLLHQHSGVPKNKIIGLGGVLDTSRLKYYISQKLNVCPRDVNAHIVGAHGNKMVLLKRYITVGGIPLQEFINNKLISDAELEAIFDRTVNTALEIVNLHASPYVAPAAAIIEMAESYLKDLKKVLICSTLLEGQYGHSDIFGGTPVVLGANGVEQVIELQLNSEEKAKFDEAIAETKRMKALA

The nature of assay [4]: inhibition of 3D7 malaria parasite growth – strain 3D7 (AID 2306).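 Further: 0% = DMSO wells and 100% = chloroquine plus artemisinin control wells.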 To be noted: P. falciparum 3D7 erythrocytic growth, LDH absorbance, 72 h; at 2 µM; stronger effect = higher value.
Assay [5] deals with Calcium-dependent protein kinase 1 (Plasmodium falciparum (isolate 3D7)) (UniProt P62344). As to the kind of experiment: PfCDPK1 kinase inhibitors, biochemical, TCAMS library (AID 1159585; cut-off not given, nearly all actives have IC50 up to about 0.98 µM;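 further: inhibitors leave more ATP so luminescence rises with inhibition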). To be noted: recombinant PfCDPK1, Kinase-Glo ATP depletion luminescence.
Calcium-dependent protein kinase 1 (Plasmodium falciparum (isolate 3D7)), sequence (P62344 whole entry, looked up): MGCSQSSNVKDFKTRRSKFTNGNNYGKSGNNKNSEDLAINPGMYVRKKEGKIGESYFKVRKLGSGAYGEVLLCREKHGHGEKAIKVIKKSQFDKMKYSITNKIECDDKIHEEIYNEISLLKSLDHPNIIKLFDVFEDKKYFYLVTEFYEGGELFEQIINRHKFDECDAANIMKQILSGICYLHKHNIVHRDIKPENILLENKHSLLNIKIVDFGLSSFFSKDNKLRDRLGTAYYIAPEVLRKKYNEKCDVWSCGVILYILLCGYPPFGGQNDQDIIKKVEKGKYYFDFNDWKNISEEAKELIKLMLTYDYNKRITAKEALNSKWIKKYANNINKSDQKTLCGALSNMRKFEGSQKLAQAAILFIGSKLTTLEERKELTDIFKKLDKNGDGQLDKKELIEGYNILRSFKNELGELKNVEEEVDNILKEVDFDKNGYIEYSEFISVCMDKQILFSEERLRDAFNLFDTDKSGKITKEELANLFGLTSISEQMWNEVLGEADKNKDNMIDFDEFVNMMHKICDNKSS
For assay [6], the target named is Plasmodium falciparum protein kinase 6 (PK6, PF3D7_1337100) (UniProt Q8IDW1). As to the kind of experiment: PfPK6 kinase inhibitors, biochemical, TCAMS library (AID 1159586). The note with it: recombinant PfPK6, Kinase-Glo ATP depletion luminescence. On the technique in general: Kinase-Glo measures the ATP left after a reaction by luminescence.
Plasmodium falciparum protein kinase 6 (PK6, PF3D7_1337100), sequence (Q8IDW1 1-305): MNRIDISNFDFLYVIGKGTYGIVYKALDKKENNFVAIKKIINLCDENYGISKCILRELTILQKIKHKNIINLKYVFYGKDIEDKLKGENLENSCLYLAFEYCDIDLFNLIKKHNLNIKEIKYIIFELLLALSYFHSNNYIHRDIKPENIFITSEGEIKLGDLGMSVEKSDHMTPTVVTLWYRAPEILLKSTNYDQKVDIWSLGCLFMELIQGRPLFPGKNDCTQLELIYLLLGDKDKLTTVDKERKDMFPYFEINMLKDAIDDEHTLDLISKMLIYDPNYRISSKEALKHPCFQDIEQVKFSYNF
Assay [7] has as its target Protein kinase 7 (PK7), Plasmodium falciparum 3D7 (PF3D7_0213400) (UniProt Q7YTF7). As to the kind of experiment: inhibition of Plasmodium PK7 catalytic activity – biochemical, TCAMS antimalarial set, Kinase-Glo luminescence (AID 1159587). The note with it: recombinant PfPK7, Kinase-Glo ATP depletion luminescence.
In assay [8] the target is Calcium-dependent protein kinase 4 (Plasmodium falciparum (isolate 3D7)) (UniProt Q8IBS5). As to the kind of experiment: PfCDPK4 kinase inhibitors, biochemical, TCAMS library (AID 1159588; cut-off not given, nearly all actives have IC50 up to about 0.91 µM). The note with it: recombinant PfCDPK4, Kinase-Glo ATP depletion luminescence.
Calcium-dependent protein kinase 4 (Plasmodium falciparum (isolate 3D7)), sequence (Q8IBS5 whole entry, looked up): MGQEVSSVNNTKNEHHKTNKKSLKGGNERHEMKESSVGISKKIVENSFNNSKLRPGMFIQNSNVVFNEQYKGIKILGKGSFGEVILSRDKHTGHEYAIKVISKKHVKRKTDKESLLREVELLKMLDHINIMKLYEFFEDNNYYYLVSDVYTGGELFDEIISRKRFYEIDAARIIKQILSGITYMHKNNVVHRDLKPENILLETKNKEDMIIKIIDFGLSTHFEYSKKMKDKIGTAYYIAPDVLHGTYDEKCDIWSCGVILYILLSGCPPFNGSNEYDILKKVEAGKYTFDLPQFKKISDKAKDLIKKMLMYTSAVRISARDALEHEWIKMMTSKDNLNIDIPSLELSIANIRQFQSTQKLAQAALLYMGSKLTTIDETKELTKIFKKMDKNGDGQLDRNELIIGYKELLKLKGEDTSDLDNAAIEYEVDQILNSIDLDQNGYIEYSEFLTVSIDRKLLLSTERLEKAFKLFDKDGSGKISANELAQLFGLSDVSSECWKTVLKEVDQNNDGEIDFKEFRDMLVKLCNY

Protein kinase 7 (PK7), Plasmodium falciparum 3D7 (PF3D7_0213400), sequence (Q7YTF7 1-343): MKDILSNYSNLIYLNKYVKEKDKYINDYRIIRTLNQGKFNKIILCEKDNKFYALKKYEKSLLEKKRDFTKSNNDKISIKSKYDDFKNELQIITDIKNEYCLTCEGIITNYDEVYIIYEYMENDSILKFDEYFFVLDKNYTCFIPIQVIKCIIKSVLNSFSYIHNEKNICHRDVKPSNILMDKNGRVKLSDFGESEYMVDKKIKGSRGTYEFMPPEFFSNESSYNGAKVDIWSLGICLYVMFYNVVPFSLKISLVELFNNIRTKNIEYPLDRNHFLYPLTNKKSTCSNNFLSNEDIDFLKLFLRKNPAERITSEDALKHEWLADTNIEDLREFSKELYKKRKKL

A word on the inhibition: it is the change of the read-out against control, counted positive when it falls. As for `COc1ccccc1CCNc1nc(C)cc(N[C@@H](CC(C)C)C(=O)NCCc2ccccc2)n1`, the results for the growth inhibition in assay [1] and in assay [4] were 81% (active) and 97% (active), respectively. For the same compound, the inhibition in assay [2] is 12%; in assay [3], -2%. The outcome in assay [5], in assay [6], in assay [7] and in assay [8] was inactive.

`CN1CCN(c2cccc(NC(=O)c3ccc(-c4ccc(C#N)cc4)cc3)c2)CC1`: the growth inhibition was 7% in assay [1] and 84% (active) in assay [4]. Also, the values for the inhibition in assay [2] and in assay [3] were 31% and 2%, respectively. In addition, the result in assay [5], in assay [6], in assay [7] and in assay [8] was inactive.

On to `CC(C)c1cc2c(ccc3nc(N)nc(N)c32)[nH]1`, for which the figures for the growth inhibition in assay [1] and in assay [4] were 4% and 93% (active), respectively. The inhibition in assay [2] is 49%; in assay [3] it was 2%. Besides, the result in assay [5], in assay [6], in assay [7] and in assay [8] was inactive.

With `COC(=O)C1=C(C)NC2=C(C(=O)CC(c3ccc(OC)c(OC)c3)C2)C1c1cccc(O)c1` (configuration not stated), the growth inhibition in assay [1] was 69% (active); in assay [4] it was 99% (active). Besides, the inhibition in assay [2] was 2%; in assay [3], 5%. Further, the result in assay [5], in assay [6], in assay [7] and in assay [8] was inactive.

Take `CCCCNCc1ccc(-c2nc(CN(CCCn3ccnc3)C(=O)Nc3ccc(CC)cc3)cs2)cc1`: the figures for the growth inhibition in assay [1] and in assay [4] were 56% (active) and 101% (active), respectively. Besides, the inhibition in assay [2] is 21%; in assay [3] it was 6%. Also, the result in assay [5], in assay [6], in assay [7] and in assay [8] was inactive.

For `Cc1cccc2[nH]c(-c3cccc(-c4ccc(CNCc5cnn(-c6ccccc6)n5)cc4)c3)nc12`, the growth inhibition in assay [1] is 66% (active); in assay [4], 102% (active). In addition, the inhibition in assay [2] was 20%; in assay [3], -4%. Moreover, the result in assay [5], in assay [6], in assay [7] and in assay [8] was inactive.

Turning to `NC1CCCN(Cc2ccc(-c3cccc(-c4nc5ccc(F)cc5[nH]4)c3)cc2)C1` (configuration not stated), the growth inhibition in assay [1] is 75% (active); in assay [4], 100% (active). Moreover, the inhibition in assay [2] is 54% (active); in assay [3] it was 1%. Besides, the outcome in assay [5], in assay [6], in assay [7] and in assay [8] was inactive.

Consider `COC(=O)c1ccc(NC(=O)c2ccc(CCN3CCC(c4nc(COCC(F)(F)F)c(-c5ccc(F)cc5)o4)CC3)cc2)cc1`, for which the results for the growth inhibition in assay [1] and in assay [4] were 37% and 89% (active), respectively. The inhibition in assay [2] was 22%; in assay [3] it was -5%. Further, the result in assay [5], in assay [6], in assay [7] and in assay [8] was inactive.

On to `CN1CCC(c2ccc(NC(=O)c3ccc(-c4cccc(C(F)(F)F)c4)o3)cc2)CC1`, for which the values for the growth inhibition in assay [1] and in assay [4] were 23% and 86% (active), respectively. For the same compound, the figures for the inhibition in assay [2] and in assay [3] were 23% and -3%, respectively. Besides, the result in assay [5], in assay [6], in assay [7] and in assay [8] was inactive.

As to `COc1ccc2nccc([C@@H](O)CN3CCC(NCc4cc5c(Cl)cccc5[nH]4)CC3)c2c1`, the growth inhibition is 74% (active) in assay [1] and 101% (active) in assay [4]. Further, the inhibition in assay [2] is 40%; in assay [3], 1%. For the same compound, the outcome in assay [5], in assay [6], in assay [7] and in assay [8] was inactive.

For the compound `CNC(=S)NCc1cnc2ccccn12`, the growth inhibition is -2% in assay [1] and 97% (active) in assay [4]. Moreover, the inhibition in assay [2] is -2%; in assay [3], 3%. Further, the outcome in assay [5], in assay [6], in assay [7] and in assay [8] was inactive.

In the case of `COCCNCc1ccc(-c2cccc(CNC3CCN(Cc4ccccc4)CC3)c2)cc1`, the figures for the growth inhibition in assay [1] and in assay [4] were 101% (active) and 100% (active), respectively. In addition, the figures for the inhibition in assay [2] and in assay [3] were 30% and 0%, respectively. Moreover, the outcome in assay [5], in assay [6], in assay [7] and in assay [8] was inactive.

As to `N#Cc1ccc2c(c1)CCN(CCC1CCC(NC(=O)Nc3cnc4ccccc4c3)CC1)C2` (configuration not stated), the figures for the growth inhibition in assay [1] and in assay [4] were 9% and 93% (active), respectively. Further, the inhibition in assay [2] was 14%; in assay [3], 6%. Further, the result in assay [5], in assay [6], in assay [7] and in assay [8] was inactive.

In the case of `Cc1nc2nc(N)nc(N)c2c(C)c1Cc1ccc(C#N)cc1`, the growth inhibition in assay [1] was 4%; in assay [4] it was 96% (active). Also, the inhibition in assay [2] was 69% (active); in assay [3], 1%. For the same compound, the outcome in assay [5], in assay [6], in assay [7] and in assay [8] was inactive.

With `Cc1cc(NCC(c2ccccc2)c2ccccc2)nc(NCC2CCCCC2)n1`, the growth inhibition in assay [1] was 93% (active); in assay [4], 100% (active). Moreover, the inhibition is 12% in assay [2] and 3% in assay [3]. Also, the result in assay [5], in assay [6], in assay [7] and in assay [8] was inactive.

As to `CN(C)CCCc1cc(NC(=O)Nc2cccc(Cl)c2Cl)ccc1I`, the growth inhibition in assay [1] was 45%; in assay [4], 102% (active). In addition, the inhibition in assay [2] was 12%; in assay [3] it was 1%. The outcome in assay [5], in assay [6], in assay [7] and in assay [8] was inactive.

Regarding `Oc1ccccc1N1CCN(c2ccc(-c3nc4ccccc4[nH]3)cn2)CC1`, the growth inhibition in assay [1] was 50% (active); in assay [4] it was 97% (active). Moreover, the inhibition in assay [2] is -12%; in assay [3] it was -2%. The outcome in assay [5], in assay [6], in assay [7] and in assay [8] was inactive.

As for `CN(C)c1ccnc2ccc(NC(=O)Nc3ccnc4ccccc34)cc12`, the growth inhibition in assay [1] is 99% (active); in assay [4], 100% (active). In addition, the inhibition in assay [2] was 15%; in assay [3], 3%. The result in assay [5], in assay [6], in assay [7] and in assay [8] was inactive.

Turning to `Fc1cccc(Nc2nc(NCc3ccc4ccsc4c3)nc(Nc3cccc(F)c3)n2)c1`, the growth inhibition in assay [1] was 11%; in assay [4] it was 94% (active). The inhibition is -2% in assay [2] and -1% in assay [3]. Besides, the outcome in assay [5], in assay [6], in assay [7] and in assay [8] was inactive.
